Experimental data: PubChem BioAssay (NCATS)
Values joined by “and” are separate entries in the source; they are usually repeats but may differ in a detail not shown here. Identical values can stand only once. Inconclusive results are not listed. A call without a number means that no potency is given here. Active and inactive are the calls of the source. Unless noted, calls come from the whole dose curve.

Key:
[1] = target: Mitogen-activated protein kinase 10 (Mus musculus) (UniProt Q61831); experiment: JNK3 AlphaScreen Assay (AID 530; active = well fitted curve in either direction with a large enough effect, not every such curve was filed as active;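 note: kinase came from lysate of stimulated human HepG2 cells; signal reports phosphorylation of biotinylated GST-cJun 1-79 at Ser73 with 10 µM ATP; series mostly up to about 57 µM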)
In short: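 JNK3 came from HepG2 lysates pre-activated with IL-1beta and TNF-alpha and phosphorylated biotinylated GST-cJun (1-79) at 10 uM ATP, pH 7.6, room temperature. Compounds were titrated. AlphaScreen signal used anti-phospho-cJun (Ser73) antibody.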

[2] = target: Cytochrome P450 3A4 (Homo sapiens) (UniProt P08684); experiment: qHTS Assay for Inhibitors and Substrates of Cytochrome P450 3A4 (AID 884; active = well fitted curve in the direction sought with a large enough effect; an effect the other way counts as inactive or inconclusive; note: nearly all actives have a fitted effect of over 50% in size; note: potency is the fitted concentration of half-maximal effect)
In short: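 20 nM human CYP3A4 with 25 uM Luciferin-PPXE (at KM) in 200 mM KPO4, preincubated 10 min with compound; NADPH regeneration started a 60 min RT reaction. Luciferin detected by luminescence, normalized to 57 uM ketoconazole as full inhibition.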

[3] = MultiTox-Fluor Cytotoxicity Assay - LYMP1-001 - Live Cells (AID 947; active = well fitted curve in the direction sought with a large enough effect; an effect the other way counts as inactive or inconclusive)
[4] = MultiTox-Fluor Cytotoxicity Assay - LYMP1-002 - Dead Cells (AID 960; active = well fitted curve in the direction sought with a large enough effect; an effect the other way counts as inactive or inconclusive; note: nearly all actives have a fitted effect of over 60% in size)
In short: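 Acute cytotoxicity in a human lymphoblastoid line is scored as rising dead-cell protease signal after 16 hr exposure at 37 C, measured fluorometrically (485/520).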

[5] = Cell Viability - LYMP2-004 (AID 966; active = well fitted curve in the direction sought with a large enough effect; an effect the other way counts as inactive or inconclusive; note: nearly all actives have a fitted effect of over 65% in size)
In short: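 Acute toxicity is scored as a concentration-dependent drop in intracellular ATP, quantified by luciferase luminescence, in human lymphoblastoid cells exposed to compound for 24 hr. AC50 derives from Hill-equation modelling.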

[6] = target: Estrogen receptor (Homo sapiens) (UniProt P03372); experiment: qHTS assay for small molecule antagonists of estrogen receptor alpha signaling (AID 588513; active = well fitted curve in the direction sought with a large enough effect in the signal ratio, with a control signal flat, not every such curve was filed as active; the % refers to the signal ratio)
In short: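 ER-alpha-UAS-bla GripTite HEK 293 cells in 2% charcoal/dextran-treated FBS medium; compounds titrated (1:2, duplicate), then stimulated with 0.5 nM 17-beta-estradiol for 18 h at 37C. CCF4 beta-lactamase fluorescence; Hill-fit IC50 and efficacy.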

[7] = target: Glucocorticoid receptor (Homo sapiens) (UniProt P04150); experiment: qHTS assay for small molecule agonists of glucocorticoid receptor signaling (AID 588532; active = well fitted curve in the direction sought with a large enough effect in the signal ratio, with a control signal flat; the % refers to the signal ratio); settings: HeLa MMTV-bla, beta-lactamase ratio, agonist, 18 h; stronger effect = higher value; percent of dexamethasone control, DMSO zero
In short: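 Stimulation of a glucocorticoid response element-driven beta-lactamase gene was measured in HeLa cells. Responses were scaled between DMSO basal and 0.1 uM dexamethasone, then fitted for half-maximal stimulation.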

[8] = target: Peroxisome proliferator-activated receptor gamma (Homo sapiens) (UniProt P37231); experiment: qHTS assay for small molecule agonists of peroxisome proliferator-activated receptor gamma signaling (AID 588536; active = well fitted curve in the direction sought with a large enough effect in the signal ratio, with a control signal flat, not every such curve was filed as active; the % refers to the signal ratio)
In short: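 PPAR-gamma-UAS-bla HEK293 cells in medium with 1% charcoal/dextran-treated FBS were exposed to compounds for 16 h at 37 C. Beta-lactamase activity was read with CCF4 substrate (405 nm excitation, 460/530 nm emission).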

[9] = target: Vitamin D3 receptor (Homo sapiens) (UniProt P11473); experiment: qHTS assay for small molecule agonists of vitamin D receptor signaling (AID 588543)
In short: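 VDR-UAS-bla HEK293T cells, 2000/well, 2% charcoal-stripped FBS; compound titration 16 h at 37 C; CCF4 beta-lactamase ratio read. Normalized to 50 nM 1-alpha,25-dihydroxyvitamin D3 (100%) and DMSO; Hill fit gives EC50, efficacy.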

[10] = qHTS assay for small molecule agonists of retinoid X receptor alpha signaling (AID 588544); settings: HEK293T RXRa-UAS-bla, beta-lactamase reporter, 18 h; 530 nm emission
[11] = target: Retinoic acid receptor RXR-alpha (Homo sapiens) (UniProt P19793); experiment: as above
[12] = target: Thyroid hormone receptor beta (Homo sapiens) (UniProt P10828); experiment: qHTS assay for small molecule antagonists of thyroid hormone receptor beta signaling (AID 588547; active = well fitted inhibition curve with a large enough effect in the signal ratio, with a control signal flat, not every such curve was filed as active; the % refers to the signal ratio;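 note: cells stimulated with 0.4 nM T3 agonist during compound exposure; series mostly up to about 77 µM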); settings: TR-UAS-bla HEK293, beta-lactamase ratio, antagonist mode, 18 h
In short: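 TR-UAS-bla GripTite HEK293 cells in 2% charcoal/dextran FBS medium were preincubated 4 h at 37 C, given compound (0.59 nM to 92 uM) plus 0.4 nM T3 (final) for 18 h, then CCF4 for 2 h at RT; Hill fit gave IC50.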

[13] = target: Voltage-gated inwardly rectifying potassium channel KCNH2 (Homo sapiens) (UniProt Q12809); experiment: qHTS Assay for Small Molecule Inhibitors of the Human hERG Channel Activity (AID 588834; active = well fitted curve in the direction sought with a large enough effect; an effect the other way counts as inactive or inconclusive;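 note: top concentration of the series differs between compounds; lower thallium flux fluorescence means stronger hERG block; nearly all actives have a fitted effect of over 50% in size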)
In short: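 U2OS cells BacMam-transduced with hERG, 2000 cells/well, compound ~10 min at 37 °C before stimulation buffer. FluxOR thallium flux fluorescence read kinetically on FDSS; decrease indicates block; AC50 from Hill fits.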

[14] = qHTS assay for small molecule activators of the p53 signaling pathway (AID 651743; active = well fitted activation curve with a large enough effect in the signal ratio, not every such curve was filed as active; the % refers to the signal ratio; note: series mostly up to about 92 µM); settings: HCT-116 p53RE-bla, beta-lactamase FRET ratio, 16 h; activation: stronger effect = higher value
In short: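 p53RE-bla HCT-116 cells with a stably integrated beta-lactamase reporter under p53 response elements were plated, rested 5 hours at 37 C/5% CO2, then exposed to compounds in DMSO for 16 hours at 37 C. LiveBLAzer B/G FRET substrate was read after 2 hours at room temperature.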

[15] = qHTS assay for small molecule disruptors of the mitochondrial membrane potential - 1 hr assay (AID 651754); note: nearly all actives have a fitted effect of over 35% in size
In short: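 Steps: seed HepG2 cells and let attach overnight; pin-transfer compound or vehicle; incubate 1 hr at 37C; add Mito-MPS dye for 30 min; read two-channel fluorescence for monomer and aggregate forms.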

[16] = qHTS assay for small molecule disruptors of the mitochondrial membrane potential - 5 hr assay (AID 651755); note: nearly all actives have a fitted effect of over 40% in size
In short: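 HepG2 cells, attached overnight at 37C, were exposed to compound or DMSO for 5 hr at 37C, 5% CO2. Mito-MPS dye was then added for 30 min, and fluorescence read at 490/535 nm (monomers) and 540/590 nm (aggregates).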

[17] = target: Tumor necrosis factor (Homo sapiens) (UniProt P01375); experiment: qHTS assay to identify small molecules that stimulate Tumor Necrosis Factor-alpha (TNF-alpha) secretion (AID 651757; active = well fitted curve in the direction sought with a large enough effect in the signal ratio; the % refers to the signal ratio)
In short: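 Secreted TNF-alpha from compound-treated THP-1 cells (17 hrs, 37 C) was quantified with a homogeneous time-resolved fluorescence antibody assay.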

[18] = qHTS assay for small molecule antagonists of the retinoid-related orphan receptor gamma (ROR-gamma) signaling pathway - cell viability counter screen (AID 720652; active = well fitted curve in the direction sought with a large enough effect in the repeat runs; an effect the other way counts as inactive or inconclusive;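 note: CHO reporter cells with doxycycline-induced ROR-gamma expression; series mostly up to about 92 µM; compound exposure lasted 16 hr before ATP read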)
In short: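 Cytotoxicity is quantified via intracellular ATP (CellTiter-Glo luminescence) in doxycycline-induced CHO ROR response element-luciferase reporter cells treated with compound for 16 hr at 37 C, 5% CO2.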

[19] = target: Nuclear receptor subfamily 1 group I member 2 (Rattus norvegicus) (UniProt Q9R1A7); experiment: qHTS assay for small molecule activators of the rat pregnane X receptor (rPXR) signaling pathway (AID 651751; call rule not given here); settings: rPXR reporter cells, luciferase (One-Glo), 24 h
[20] = qHTS assay for small molecule activators of the human pregnane X receptor (PXR) signaling pathway (AID 720659; call rule not given here)

Chain of Vitamin D3 receptor (Homo sapiens) (P11473 whole entry, looked up): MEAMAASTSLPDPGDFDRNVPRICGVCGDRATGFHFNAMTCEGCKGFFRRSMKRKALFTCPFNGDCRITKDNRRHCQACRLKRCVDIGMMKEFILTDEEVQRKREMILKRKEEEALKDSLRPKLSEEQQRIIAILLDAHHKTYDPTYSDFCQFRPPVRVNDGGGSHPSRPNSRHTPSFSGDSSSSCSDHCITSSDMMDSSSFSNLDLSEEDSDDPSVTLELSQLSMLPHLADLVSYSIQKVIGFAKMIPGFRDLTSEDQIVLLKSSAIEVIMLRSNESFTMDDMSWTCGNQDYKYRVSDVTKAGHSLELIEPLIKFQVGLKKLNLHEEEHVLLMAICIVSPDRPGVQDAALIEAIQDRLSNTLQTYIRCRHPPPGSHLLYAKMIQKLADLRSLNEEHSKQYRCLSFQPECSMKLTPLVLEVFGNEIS
Chain of Thyroid hormone receptor beta (Homo sapiens) (P10828 whole entry, looked up): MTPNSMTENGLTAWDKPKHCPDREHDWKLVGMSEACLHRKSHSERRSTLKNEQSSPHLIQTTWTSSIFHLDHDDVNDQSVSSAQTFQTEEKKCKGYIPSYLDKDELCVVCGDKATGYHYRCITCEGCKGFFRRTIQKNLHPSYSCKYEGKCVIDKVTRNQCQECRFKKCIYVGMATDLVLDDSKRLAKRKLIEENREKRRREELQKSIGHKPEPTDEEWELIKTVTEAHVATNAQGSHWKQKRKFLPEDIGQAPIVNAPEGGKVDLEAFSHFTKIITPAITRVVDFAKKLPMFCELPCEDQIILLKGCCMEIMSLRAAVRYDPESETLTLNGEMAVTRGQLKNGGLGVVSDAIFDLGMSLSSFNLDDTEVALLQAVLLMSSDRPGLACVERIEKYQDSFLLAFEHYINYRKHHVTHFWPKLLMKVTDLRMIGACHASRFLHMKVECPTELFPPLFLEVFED
Chain of Voltage-gated inwardly rectifying potassium channel KCNH2 (Homo sapiens) (Q12809 whole entry, looked up): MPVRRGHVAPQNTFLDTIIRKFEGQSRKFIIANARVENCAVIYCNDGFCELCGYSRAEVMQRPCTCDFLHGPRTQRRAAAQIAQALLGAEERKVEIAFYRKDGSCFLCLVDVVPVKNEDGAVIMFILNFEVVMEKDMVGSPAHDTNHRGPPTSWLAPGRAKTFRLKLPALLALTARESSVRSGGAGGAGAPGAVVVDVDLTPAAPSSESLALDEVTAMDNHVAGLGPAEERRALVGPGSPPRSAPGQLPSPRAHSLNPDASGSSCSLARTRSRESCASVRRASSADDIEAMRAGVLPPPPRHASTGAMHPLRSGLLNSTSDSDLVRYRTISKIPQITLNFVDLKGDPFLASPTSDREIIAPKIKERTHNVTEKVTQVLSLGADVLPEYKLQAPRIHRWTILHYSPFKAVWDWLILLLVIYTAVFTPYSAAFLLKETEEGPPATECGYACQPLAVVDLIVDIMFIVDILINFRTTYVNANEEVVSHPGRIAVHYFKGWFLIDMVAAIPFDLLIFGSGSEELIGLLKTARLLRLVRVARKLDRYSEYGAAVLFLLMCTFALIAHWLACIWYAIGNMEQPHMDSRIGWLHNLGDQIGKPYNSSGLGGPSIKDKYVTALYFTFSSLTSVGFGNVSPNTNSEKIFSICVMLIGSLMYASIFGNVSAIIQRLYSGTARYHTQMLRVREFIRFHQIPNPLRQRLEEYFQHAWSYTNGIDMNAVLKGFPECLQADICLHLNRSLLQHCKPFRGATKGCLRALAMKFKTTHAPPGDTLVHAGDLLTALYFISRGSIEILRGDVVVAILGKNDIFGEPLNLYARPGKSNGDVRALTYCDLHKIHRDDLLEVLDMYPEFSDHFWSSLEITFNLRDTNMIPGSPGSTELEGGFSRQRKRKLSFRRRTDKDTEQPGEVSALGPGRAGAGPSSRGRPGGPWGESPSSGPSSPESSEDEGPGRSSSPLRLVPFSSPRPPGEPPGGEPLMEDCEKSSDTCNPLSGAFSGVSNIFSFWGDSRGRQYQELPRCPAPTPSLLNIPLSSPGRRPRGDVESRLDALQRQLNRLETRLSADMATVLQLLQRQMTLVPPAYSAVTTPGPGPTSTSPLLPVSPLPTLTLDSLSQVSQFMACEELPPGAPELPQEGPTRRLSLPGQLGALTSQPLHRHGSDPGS
Chain of Glucocorticoid receptor (Homo sapiens) (P04150 whole entry, looked up): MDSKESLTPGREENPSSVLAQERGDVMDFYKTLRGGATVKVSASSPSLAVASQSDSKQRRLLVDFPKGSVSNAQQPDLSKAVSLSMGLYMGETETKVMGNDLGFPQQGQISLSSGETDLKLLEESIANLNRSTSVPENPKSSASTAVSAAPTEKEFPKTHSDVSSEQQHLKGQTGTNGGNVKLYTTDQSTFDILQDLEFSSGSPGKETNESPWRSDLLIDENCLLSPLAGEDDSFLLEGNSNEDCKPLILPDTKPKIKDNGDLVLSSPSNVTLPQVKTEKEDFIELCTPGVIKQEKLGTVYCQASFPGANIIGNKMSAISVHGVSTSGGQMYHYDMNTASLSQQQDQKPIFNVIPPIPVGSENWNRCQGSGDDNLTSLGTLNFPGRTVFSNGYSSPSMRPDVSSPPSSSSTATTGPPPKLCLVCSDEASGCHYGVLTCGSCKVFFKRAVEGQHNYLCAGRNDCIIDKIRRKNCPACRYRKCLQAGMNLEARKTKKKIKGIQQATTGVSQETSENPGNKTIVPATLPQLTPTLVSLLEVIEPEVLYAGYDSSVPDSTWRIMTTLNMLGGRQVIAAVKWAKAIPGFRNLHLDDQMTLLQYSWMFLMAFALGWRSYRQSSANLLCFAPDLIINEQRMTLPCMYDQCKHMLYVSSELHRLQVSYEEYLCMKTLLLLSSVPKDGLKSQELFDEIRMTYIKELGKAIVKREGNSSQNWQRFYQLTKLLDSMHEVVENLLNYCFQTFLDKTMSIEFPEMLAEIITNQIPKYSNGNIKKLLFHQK
Chain of Estrogen receptor (Homo sapiens) (P03372 whole entry, looked up): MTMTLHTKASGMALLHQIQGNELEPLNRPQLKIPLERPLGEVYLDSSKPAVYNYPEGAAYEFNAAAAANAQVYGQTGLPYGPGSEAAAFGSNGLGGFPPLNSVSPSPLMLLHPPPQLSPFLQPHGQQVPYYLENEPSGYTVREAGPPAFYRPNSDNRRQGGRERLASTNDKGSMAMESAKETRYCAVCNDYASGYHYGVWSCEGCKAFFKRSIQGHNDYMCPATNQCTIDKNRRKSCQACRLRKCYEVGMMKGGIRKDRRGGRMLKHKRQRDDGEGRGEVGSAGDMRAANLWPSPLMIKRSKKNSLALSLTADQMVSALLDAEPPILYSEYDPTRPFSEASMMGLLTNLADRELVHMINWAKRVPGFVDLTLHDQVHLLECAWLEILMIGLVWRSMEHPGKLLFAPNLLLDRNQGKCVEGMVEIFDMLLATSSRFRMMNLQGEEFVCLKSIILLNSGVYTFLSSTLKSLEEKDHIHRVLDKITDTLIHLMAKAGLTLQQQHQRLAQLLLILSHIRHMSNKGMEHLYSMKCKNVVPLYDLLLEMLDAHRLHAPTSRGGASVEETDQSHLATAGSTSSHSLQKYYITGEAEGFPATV
Chain of Cytochrome P450 3A4 (Homo sapiens) (P08684 whole entry, looked up): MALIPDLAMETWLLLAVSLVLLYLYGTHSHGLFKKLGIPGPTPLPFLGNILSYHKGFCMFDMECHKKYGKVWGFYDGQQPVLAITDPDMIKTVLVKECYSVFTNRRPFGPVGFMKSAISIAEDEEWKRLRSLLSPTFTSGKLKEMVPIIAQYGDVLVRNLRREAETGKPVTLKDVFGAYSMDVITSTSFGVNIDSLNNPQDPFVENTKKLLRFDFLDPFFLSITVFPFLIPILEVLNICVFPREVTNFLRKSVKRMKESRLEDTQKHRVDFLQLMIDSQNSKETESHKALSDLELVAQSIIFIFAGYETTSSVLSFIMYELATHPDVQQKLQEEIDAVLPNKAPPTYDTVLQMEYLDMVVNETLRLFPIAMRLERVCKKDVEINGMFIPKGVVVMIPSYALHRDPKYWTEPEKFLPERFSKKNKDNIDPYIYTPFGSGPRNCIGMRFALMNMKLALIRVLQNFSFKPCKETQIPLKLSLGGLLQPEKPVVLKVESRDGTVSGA
Chain of Nuclear receptor subfamily 1 group I member 2 (Rattus norvegicus) (Q9R1A7 whole entry, looked up): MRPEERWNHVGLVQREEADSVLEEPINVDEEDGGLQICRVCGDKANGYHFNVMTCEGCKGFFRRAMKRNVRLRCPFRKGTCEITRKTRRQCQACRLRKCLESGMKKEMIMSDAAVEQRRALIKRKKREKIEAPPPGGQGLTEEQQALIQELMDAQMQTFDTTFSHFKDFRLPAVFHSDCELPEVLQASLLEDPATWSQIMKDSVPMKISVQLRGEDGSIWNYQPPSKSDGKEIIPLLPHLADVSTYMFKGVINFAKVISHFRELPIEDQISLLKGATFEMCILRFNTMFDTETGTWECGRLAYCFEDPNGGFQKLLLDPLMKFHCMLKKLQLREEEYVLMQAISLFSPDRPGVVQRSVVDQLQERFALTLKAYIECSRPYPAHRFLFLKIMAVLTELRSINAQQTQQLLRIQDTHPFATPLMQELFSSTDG
Chain of Peroxisome proliferator-activated receptor gamma (Homo sapiens) (P37231 whole entry, looked up): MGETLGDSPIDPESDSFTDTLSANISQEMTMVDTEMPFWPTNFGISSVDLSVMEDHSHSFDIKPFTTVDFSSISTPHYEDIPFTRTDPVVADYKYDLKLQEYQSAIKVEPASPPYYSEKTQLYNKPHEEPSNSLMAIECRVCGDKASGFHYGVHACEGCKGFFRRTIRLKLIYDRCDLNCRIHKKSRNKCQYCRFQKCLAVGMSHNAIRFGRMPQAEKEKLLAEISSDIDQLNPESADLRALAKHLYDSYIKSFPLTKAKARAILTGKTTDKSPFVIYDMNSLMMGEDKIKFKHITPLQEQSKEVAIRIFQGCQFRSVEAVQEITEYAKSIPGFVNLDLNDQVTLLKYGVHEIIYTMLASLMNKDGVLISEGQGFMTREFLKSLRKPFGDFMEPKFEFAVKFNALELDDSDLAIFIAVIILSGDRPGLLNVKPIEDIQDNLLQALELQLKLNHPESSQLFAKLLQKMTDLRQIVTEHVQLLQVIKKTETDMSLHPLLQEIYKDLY

SMILES | Potency [1] | Potency [2] | Potency [3] | Potency [4] | Potency [5] | Potency [6] | activation [7] | outcome [8] | outcome [9] | max response [10] | outcome [11] | activity change % (negative = inhibition) [12] | Potency [13] | activation [14] | Potency [15] | Potency [16] | outcome [17] | Potency [18] | max response [19] | outcome [20]
Cc1ccc([N+](=O)[O-])c(C)c1 | inactive | inactive | inactive | inactive | inactive | inactive | -4.65% (inactive) and 0.746% (inactive) | inactive | inactive | -5.33% and -0.658% | inactive | -7.14% (inactive) and -11% (inactive) | inactive | 0.814% (inactive) and -2.3% (inactive) | inactive | inactive | inactive | inactive | 3.04% (inactive) and -0.0498% (inactive) | inactive
Clc1cc(Cl)c(Cl)cc1Cl | inactive | inactive | inactive | inactive | inactive | inactive | 3.81% (inactive) and -2.02% (inactive) | inactive |  | 4.21% and -11.5% | inactive | 5.68% (inactive) and 7.52% (inactive) | inactive | -2.65% (inactive) and -1.28% (inactive) | inactive | inactive | inactive | inactive | 1.48% (inactive) and 5.88% (inactive) | inactive
Clc1cc(Cl)c(Cl)c(Cl)c1Cl |  |  | inactive | inactive | inactive | inactive | -4.89% (inactive) and 1.1% (inactive) |  | inactive | -1.44% and -10.6% | inactive | 4.53% (inactive) and 17.6% (inactive) | inactive | -3.68% (inactive) and 2.1% (inactive) | inactive | inactive | inactive | inactive | 0.274% (inactive) and 3.7% (inactive) | inactive
CN(C)CCCCCCN(C)C |  | inactive | inactive | inactive | inactive |  |  | inactive | inactive | -13.8% | inactive | 5.32% (inactive) |  | -2.74% (inactive) | inactive | inactive | inactive | inactive |  | 
COc1ccc2[nH]cc(CCNc3nc(-c4ccccc4OC)nc4ccccc34)c2c1 | inactive | 2510 nM (active) |  |  |  |  |  |  |  |  |  |  |  |  |  |  |  |  |  | 
CC(C)=CCCC(C)CCO (stereo unspecified) | inactive | inactive | inactive | inactive | inactive | inactive | 0.913% (inactive) and 4.62% (inactive) | inactive |  | -10.2% and -2.4% | inactive | -8.9% (inactive) and -1.71% (inactive) | inactive | 0.545% (inactive) and -1.78% (inactive) | inactive | inactive | inactive | inactive | -5.01% (inactive) and 0.846% (inactive) | inactive
COCC(=O)O | inactive | inactive | inactive | inactive | inactive | inactive | 1.9% (inactive) and -4.38% (inactive) | inactive | inactive | 0.473% and -13.2% | inactive | -5.02% (inactive) and -7.68% (inactive) | inactive | 0.0042% (inactive) and -6.16% (inactive) | inactive | inactive | inactive | inactive | 1.77% (inactive) and 0.862% (inactive) | 
CCO[Si](CCCN)(OCC)OCC |  | inactive | inactive | inactive | inactive | inactive | 5.03% (inactive) and 9.33% (inactive) | inactive | inactive | 12.6% and -3.12% | inactive |  | inactive | -1.64% (inactive) and -2.02% (inactive) | inactive | inactive | inactive | inactive | -3.96% (inactive) and 0.794% (inactive) | inactive
O=C(O)CCCCCCCCC(=O)O |  |  |  |  |  |  |  | inactive | inactive | 9.91% | inactive | 3.38% (inactive) |  | 0.877% (inactive) |  |  |  |  | -1.81% (inactive) | inactive
CCCCCCCCO |  | inactive | inactive |  | inactive | inactive | -2.22% (inactive) and -1.08% (inactive) | inactive | inactive | -1.34% and -17.2% and -8.68% | inactive | -10.6% (inactive) and 5.6% (inactive) and -2.56% (inactive) | inactive | -2.87% (inactive) and -7.85% (inactive) and -0.202% (inactive) | inactive | inactive | inactive | inactive | -3.47% (inactive) and -2.32% (inactive) and 2.37% (inactive) | inactive
CCC(O)OC(O)CC (stereo unspecified) | inactive | inactive | inactive | inactive | inactive | inactive | 1.96% (inactive) and -2.19% (inactive) and -0.591% (inactive) | inactive | inactive | -2.11% and -3.85% and -13.7% | inactive | -5.47% (inactive) [middle of 4 runs] | inactive | 0.0103% (inactive) [middle of 4 runs] | inactive | inactive | inactive | inactive | -0.225% (inactive) [middle of 4 runs] | inactive
c1ccc2c(c1)c1cccc3ccc4cccc2c4c31 | inactive | inactive | inactive | inactive | inactive | inactive | 2.22% (inactive) and -5.73% (inactive) |  |  | -17% and -12.4% | inactive | 6.13% (inactive) and -3.87% (inactive) | inactive | 8.13% (inactive) and 3.99% (inactive) | inactive | inactive |  | inactive | 4.91% (inactive) and -2.4% (inactive) | inactive
